# Columns and labels:
# Test in all cases: yeast three-hybrid, YBZ-1, SC-Leu-His + 0.5 mM 3-AT, 4 days
# Details in all cases: tags: N-Gal4 AD-HA kept; label: inside an RPR1-promoter hybrid RNA with tandem MS2 sites; ssRNA
# [1] = biological target: PUM1 PUF domain R1-TWR (Homo sapiens, UniProt Q14671 828-1176, S863T;R864W;Q867R)
# Method in brief: (§1)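 Matching RNA elements and Pumilio-1 PUF domain libraries, randomized at the three base-contacting residues of every repeat, were co-expressed from a centromeric plasmid in strain YBZ-1 (LexA–MS2 coat fusion, HIS3 reporter). The repeat regions were PCR-amplified and Illumina-sequenced from cells grown four days on SC-Leu (input) or SC-Leu-His + 0.5 mM 3-AT (selection). The interaction score is the log change in variant frequency from input to selection. It is computed in log2, with a pseudocount of 1 for absent variants.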
# [2] = biological target: PUM1 PUF domain R3-VFG (Homo sapiens, UniProt Q14671 828-1176, C935V;R936F;Q939G)
# Method in brief: as §1
# [3] = biological target: PUM1 PUF domain R5-DFR (Homo sapiens, UniProt Q14671 828-1176, C1007D;R1008F;Q1011R)
# Method in brief: as §1
# [4] = biological target: PUM1 PUF domain R5-HKK (Homo sapiens, UniProt Q14671 828-1176, C1007H;R1008K;Q1011K)
# Method in brief: as §1
# [5] = biological target: PUM1 PUF domain R5-TRK (Homo sapiens, UniProt Q14671 828-1176, C1007T;Q1011K)
# Method in brief: as §1
# [6] = biological target: PUM1 PUF domain R5-QQG (Homo sapiens, UniProt Q14671 828-1176, C1007Q;R1008Q;Q1011G)
# Method in brief: as §1
# [7] = biological target: PUM1 PUF domain R8-KWG (Homo sapiens, UniProt Q14671 828-1176, N1122K;Y1123W;Q1126G)
# Method in brief: as §1
# [8] = biological target: PUM1 PUF domain R8-CYN (Homo sapiens, UniProt Q14671 828-1176, N1122C;Q1126N)
# Method in brief: as §1
# [9] = biological target: PUM1 PUF domain R3-CHG (Homo sapiens, UniProt Q14671 828-1176, R936H;Q939G)
# Method in brief: as §1
# [10] = biological target: PUM1 PUF domain R5-PRF (Homo sapiens, UniProt Q14671 828-1176, C1007P;Q1011F)
# Method in brief: as §1
# Chain of PUM1 PUF domain R5-DFR (Q14671 828-1176 C1007D/R1008F/Q1011R): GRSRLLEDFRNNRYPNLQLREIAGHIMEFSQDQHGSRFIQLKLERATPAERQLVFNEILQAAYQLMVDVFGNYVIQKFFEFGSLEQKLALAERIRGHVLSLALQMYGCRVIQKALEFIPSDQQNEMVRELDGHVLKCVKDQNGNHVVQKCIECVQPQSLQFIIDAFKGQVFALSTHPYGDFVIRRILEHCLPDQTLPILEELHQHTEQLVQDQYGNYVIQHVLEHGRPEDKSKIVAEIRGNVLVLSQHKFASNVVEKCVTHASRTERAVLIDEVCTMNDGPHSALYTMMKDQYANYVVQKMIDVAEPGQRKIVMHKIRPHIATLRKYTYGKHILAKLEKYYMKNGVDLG
# Chain of PUM1 PUF domain R8-CYN (Q14671 828-1176 N1122C/Q1126N): as the sequence (Q14671 828-1176 C1007D/R1008F/Q1011R) above, with D180C, F181R, R184Q, N295C, Q299N counted along it
# Chain of PUM1 PUF domain R5-HKK (Q14671 828-1176 C1007H/R1008K/Q1011K): as the sequence (Q14671 828-1176 C1007D/R1008F/Q1011R) above, with D180H, F181K, R184K counted along it
sequence,measurement,setting,value
GGCUAGAACUAGUGGAUCCCCCGGCGCCCGGCGGCUCGAGCCCGGGUAAGUGUAAAUCGUCUGCAUGCCGCCGGGCGCCAUGCCUGCAGGUCGACUCUAGAAAACAUG,binding signal,[1],5.66 log2 enrichment (interaction score)
GGCUAGAACUAGUGGAUCCCCCGGCGCCCGGCGGCUCGAGCCCGGGUAAGUGUAAUUAGUCUGCAUGCCGCCGGGCGCCAUGCCUGCAGGUCGACUCUAGAAAACAUG,binding signal,[2],4.61 log2 enrichment (interaction score)
GGCUAGAACUAGUGGAUCCCCCGGCGCCCGGCGGCUCGAGCCCGGGUAAGUGUAAAUUGUCUGCAUGCCGCCGGGCGCCAUGCCUGCAGGUCGACUCUAGAAAACAUG,binding signal,[1],0.55 log2 enrichment (interaction score)
GGCUAGAACUAGUGGAUCCCCCGGCGCCCGGCGGCUCGAGCCCGGGUAAGUGUCAAUAGUCUGCAUGCCGCCGGGCGCCAUGCCUGCAGGUCGACUCUAGAAAACAUG,binding signal,[3],5.27 log2 enrichment (interaction score)
GGCUAGAACUAGUGGAUCCCCCGGCGCCCGGCGGCUCGAGCCCGGGUAAGUGUUAAUAGUCUGCAUGCCGCCGGGCGCCAUGCCUGCAGGUCGACUCUAGAAAACAUG,binding signal,[4],2.41 log2 enrichment (interaction score)
same,binding signal,[5],4.73 log2 enrichment (interaction score)
same,binding signal,[6],2.7 log2 enrichment (interaction score)
GGCUAGAACUAGUGGAUCCCCCGGCGCCCGGCGGCUCGAGCCCGGGUAAGCGUAAAUAGUCUGCAUGCCGCCGGGCGCCAUGCCUGCAGGUCGACUCUAGAAAACAUG,binding signal,[7],6.36 log2 enrichment (interaction score)
same,binding signal,[8],2.28 log2 enrichment (interaction score)
GGCUAGAACUAGUGGAUCCCCCGGCGCCCGGCGGCUCGAGCCCGGGUAAGUGUAAGUAGUCUGCAUGCCGCCGGGCGCCAUGCCUGCAGGUCGACUCUAGAAAACAUG,binding signal,[2],1.68 log2 enrichment (interaction score)
same,binding signal,[9],0.98 log2 enrichment (interaction score)
GGCUAGAACUAGUGGAUCCCCCGGCGCCCGGCGGCUCGAGCCCGGGUAAGUGUAAAUAGUCUGCAUGCCGCCGGGCGCCAUGCCUGCAGGUCGACUCUAGAAAACAUG,binding signal,[7],5.91 log2 enrichment (interaction score)
same,binding signal,[5],4.09 log2 enrichment (interaction score)
same,binding signal,[2],3.82 log2 enrichment (interaction score)
same,binding signal,[6],0.25 log2 enrichment (interaction score)
same,binding signal,[10],3.86 log2 enrichment (interaction score)
same,binding signal,[9],2.43 log2 enrichment (interaction score)

# Reference: publication PMC8384837, “Expanding the binding specificity for RNA recognition by a PUF domain”
